D3 antag: blocks the human D3 dopamine receptor; max response, negative = inhibition, %; AID 652054; 2.5% of 360,000 active; D3R cells, DiscoveRx beta-arrestin luminescence, antagonist mode; stronger effect = lower value; P35462; in the data active means max response below about -50%; inconclusive means no clear call, values can overlap the other calls; further: on the % scale 0 is the no-effect control and ±100 the full control effect
Target sequence (P35462 whole entry, looked up): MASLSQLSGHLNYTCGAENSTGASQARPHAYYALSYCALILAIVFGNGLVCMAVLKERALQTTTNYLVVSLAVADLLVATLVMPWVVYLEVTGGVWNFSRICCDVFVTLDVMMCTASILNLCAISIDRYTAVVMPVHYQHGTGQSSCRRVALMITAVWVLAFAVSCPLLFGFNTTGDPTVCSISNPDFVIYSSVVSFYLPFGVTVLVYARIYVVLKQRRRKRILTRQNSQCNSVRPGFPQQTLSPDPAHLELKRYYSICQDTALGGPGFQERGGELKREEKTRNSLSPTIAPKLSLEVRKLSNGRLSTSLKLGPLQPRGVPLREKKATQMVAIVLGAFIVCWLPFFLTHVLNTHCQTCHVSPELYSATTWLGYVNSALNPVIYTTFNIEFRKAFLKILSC
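Cells expressing the human receptor were seeded at 1500 cells/well, incubated overnight at 37 degrees C in 5% CO2, then exposed to library compounds with dopamine controls for 90 minutes at 37 degrees C before luminescent detection.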
D1 PAM: enhances dopamine response at the human D1 receptor; P21728; HEK293 TREx D1 cells, calcium flux, dopamine EC20 potentiation; potentiation, % at 10 µM; 0.036% of 360,000 active; AID 504651; in the data active means potentiation above about 30%; further: 0% is about no effect
D1 antag: antagonists of human D1 dopamine receptor. HEK293 TREx D1 cells, calcium flux, dopamine EC80; stronger effect = lower value. activity change, negative = inhibition, % at 10 µM. AID 504652. P21728. 3.2% of 360,000 active; in the data active means activity change below about -30%; further: on the % scale 0 is the no-effect control and ±100 the full control effect
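Using tetracycline-induced force-coupled D1 Hek293 cells and a calcium dye, signals were followed for 180 s after compound, then for 180 s after EC80 dopamine, to detect inhibitors.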
D1 agonist: human D1 receptor agonism; P21728; HEK293 T-REx D1 cells, calcium flux, agonist mode; activation, % at 2 µM; 1% of 360,000 active; in the data active means activation above about 30%; further: 0% is about no effect
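Tetracycline-induced HEK293 TREx D1 cells, force-coupled to calcium signalling, were dye-loaded with a no-wash calcium kit. Compound was pin-added after a 10 s baseline. Fluorescence was read kinetically at 1 cycle/s for 180 s, with calcium rises flagged as agonism.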
DRD3 agonist: activates the human D3 dopamine receptor; 0.58% of 410,000 active; D3R DiscoveRx beta-arrestin cells, luminescence, 90 min; max activation, %; in the data active means max activation above about 30%; further: 0% is about no effect
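Cells at 1500/well, incubated overnight, then treated with pinned compounds (dopamine as control) for 90 min at 37 degrees C. DiscoveRx reagent added for 30 - 60 minutes at room temperature; luminescence read.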
* marks the source's active call; other numbers are inactive results; ? = inconclusive; / = no result shown; ! = repeats disagree. Shown are actives, neighbours in structure and some others; about 6.1% of the full set was active somewhere.

SMILES	D3 antag	D1 PAM	D1 antag	D1 agonist	DRD3 agonist
CCOc1ccc(C2(C#N)CC[N+](C)(C)CC2)cc1	-50.7*	2.6	-15.2	-0.8	-1.7
CN1[C@H]2CC[C@@H]1[C@@H](C(=O)O)[C@@H](OC(=O)c1ccccc1)C2	/	/	/	/	-11.0
CC(=O)[C@H]1CC[C@H]2[C@@H]3CC[C@@H]4C[C@H](O)CC[C@]4(C)[C@H]3CC[C@]12C	/	/	/	/	-7.0
O=C1Nc2ccc(Cl)cc2C(c2ccccc2Cl)=NC1O (stereo not drawn)	/	/	/	/	2.8
CCN(CC)c1ccc(N=Cc2c(O)[nH]c(=O)[nH]c2=O)cc1	-2.9	-7.2	-11.0	10.8	1.4
CCOc1ccc(-n2c(O)c(C=Nc3ccc(N(CC)CC)cc3)c(=O)[nH]c2=O)cc1	-5.8	-3.6	0.8	17.1	-30.5
C=C[C@H]1CN2CC[C@H]1C[C@H]2[C@H](OC(=O)OCC)c1ccnc2ccc(OC)cc12	/	/	/	/	-11.1
COc1ccc(-c2nc(CN3C(=O)CN=C(c4ccccc4)c4cc(Cl)ccc43)c(C)o2)cc1	/	-2.6	-27.5	11.9	9.2
CC[C@H](O)C(C[C@H](C)N(C)C)(c1ccccc1)c1ccccc1	/	/	/	/	-7.4
CC(C)(C)c1ccc(O)c(CN2CCN(c3ccccc3)CC2)c1	-71.0*	-1.1	0.4	4.6	-6.9
CCc1c(C)nc(N)nc1N1N=C1SCC(=O)OC	-13.1	-1.8	10.0	1.7	-0.7
CN1CCN(c2cn[nH]c(=O)c2Cl)CC1	-14.3	-2.3	8.0	1.8	-13.3
COc1ccc(-n2c(/C=C\c3ccccc3F)nc3ccccc3c2=O)cc1OC	/	3.0	-6.8	-4.5	6.2
COC(=O)[C@@H]1[C@H]2CC[C@@H](C[C@H]1OC(=O)c1ccccc1)N2C	/	/	/	/	8.7
C[N+]1(CC2COC(c3ccco3)O2)CCCCC1 (stereo not drawn)	-7.6	-1.8	-32.8*	2.0	3.9
COc1nc2ccccc2nc1N1CCN(C)CC1	-83.4*	-3.8	-19.8	2.0	-1.5
CCCCc1nc2ccccc2c(=O)n1-c1cccc(OC)c1	/	-1.6	4.9	5.9	-12.1
CCC(=NCCc1c[nH]c2ccccc12)c1c(O)n(C)c(=O)n(C)c1=O	28.6	-4.5	-30.9*	10.5	65.2*
CC(=O)OC1=CC[C@H]2[C@@H]3CC[C@H]4C[C@H](OC(C)=O)[C@@H](OC(C)=O)C[C@]4(C)[C@H]3CC[C@]12C	-2.0	-4.2	-1.4	1.4	1.7
COc1ccc(N2C(=O)/C(=C/c3ccc(N(C)C)o3)C(=O)NC2=S)cc1	?	3.5	-2.8	35.4*	-10.5
COc1cc(OC)c(OC)cc1CN1CCN(C(=O)COc2ccc3ccccc3c2)CC1	0.0	-2.9	27.8	0.1	-19.9
CCC(=NCCc1c[nH]c2ccccc12)c1c(O)n(-c2ccc(C)cc2)c(=O)[nH]c1=O	1.4	-5.9	-7.0	5.0	-0.8
COc1ccc(OCC(=O)N2CCN(Cc3ccc(SC)cc3)CC2)cc1	-7.9	23.7	-38.2*!	2.0	3.3
Cn1c(=O)n(C)c2cc(CNCCc3ccc(F)cc3)ccc21	/	-1.1	2.2	7.6	-19.6
COc1ccc(N2C(=O)NC(=O)/C(=C\c3cn(C)c4ccccc34)C2=O)cc1	-2.1	-0.5	-10.9	54.5*	1.5
SMILES	D3 antag	D1 PAM	D1 antag	D1 agonist	DRD3 agonist
CCCCCn1c(N)c(C(=O)NCc2cccs2)c2nc3ccccc3nc21	12.0	1.2	-2.6	0.0	16.2
CCC/C=C/C=C/C(=O)O[C@H]1/C(=C/C(=O)OC)C[C@H]2C[C@H]([C@@H](C)O)OC(=O)C[C@H](O)C[C@@H]3C[C@H](OC(C)=O)C(C)(C)[C@](O)(C[C@@H]4C/C(=C/C(=O)OC)C[C@H](/C=C/C(C)(C)[C@]1(O)O2)O4)O3	/	/	/	/	-27.8
Nc1cc(N2CCNCC2)ccc1[N+](=O)[O-]	-16.6	-6.5	2.8	1.1	-7.8
O=c1[nH]c2ccccc2n1C1CCN(C(CCc2ccccc2)c2nnnn2-c2ccc3c(c2)OCCO3)CC1 (stereo not drawn)	97.7	/	/	/	35.6*
O=C(c1ccc(CS(=O)(=O)c2ccccc2)o1)N1CCC2(CC1)OCCO2	9.1	3.0	1.6	-1.9	33.6*
Cc1cccc(NC(=O)Cn2cc(C(=O)c3ccccc3)c3ccccc32)c1C	/	-3.2	-17.7	3.8	-14.7
O=C1NC(=O)C(=Cc2ccc(N3CCOCC3)o2)C(=O)N1	?	-3.0	8.8	8.4	-2.1
CC(C)[C@@]1(NC(=O)[C@@H]2C[C@@H]3c4cccc5[nH]cc(c45)C[C@H]3N(C)C2)O[C@@]2(O)[C@@H]3CCCN3C(=O)[C@H](Cc3ccccc3)N2C1=O	-96.1*	-6.2	-67.8*	28.7	-59.3
COc1ccc(C)cc1NC(=O)c1cccn(Cc2cccc([N+](=O)[O-])c2)c1=O	/	4.8	/	-0.5	-15.2
CCN(CC)c1ccc(/C=C2\C(=O)NC(=S)N(C)C2=O)o1	?	-4.5	0.0	64.7*	-8.3
C=C1[C@@H](C)[C@H]2[C@H](Cc3ccccc3)NC(=O)[C@]23OC(=O)/C=C/[C@H](O)CCC[C@@H](C)C/C=C/[C@H]3[C@@H]1O	182.3	-5.2	14.3	2.2	78.3*
CC[C@H]1C[C@@H]2C[C@H]3c4[nH]c5ccc(OC)cc5c4CCN(C2)[C@@H]13	/	/	/	/	1.8
CCC(=NCCOc1ccc(Cl)cc1)c1c(O)n(C)c(=O)n(C)c1=O	23.1	-8.7	-41.8*	7.8	4.4
COc1ccc(F)cc1C(=O)C1CCCN(Cc2cnc(C)s2)C1 (stereo not drawn)	?	3.2	-7.3	1.7	-13.2
CCc1ccc(-n2nc(C)c3c2NC(=O)CSC3c2ccccc2C)cc1 (stereo not drawn)	/	-2.1	14.7	0.1	-13.3
Cc1ccc(N2C(=O)NC(=O)/C(=C\c3cc(C)n(-c4ccc(C(=O)O)cc4)c3C)C2=O)cc1	18.3	5.0	26.3	0.6	2.0
O=C(O)c1cc[c]([Hg][Cl])cc1	-64.7*	11.9	0.6	4.6	-59.4
Cc1ccccc1-n1nc(C)c2c1NC(=O)CSC2c1ccccc1C(F)(F)F (stereo not drawn)	/	0.3	-8.1	-1.3	6.0
O=C(c1ccc(N2CC3CC(C2)c2cccc(=O)n2C3)c([N+](=O)[O-])c1)N1CCCC1 (stereo not drawn)	10.0	-2.5	-35.2*	3.5	-2.1
c1ccc(C(OCCN2CCN(c3ncccn3)CC2)c2ccccc2)cc1	-116.0*	/	/	/	-11.7
ClC=C(Cl)Cl	/	/	/	/	3.0
COc1ccc(C(=O)O)cc1OC	19.4	/	/	/	2.3
CN1CCN(c2nc(Cl)ncc2F)CC1	4.7	-10.8	-32.2*	4.3	-9.3
CC(C)N1CCOC(c2ccc(O)c(O)c2)C1 (stereo not drawn)	18.7	/	/	/	95.5*
O=C(c1ccc(CS(=O)(=O)c2ccc(Br)cc2)o1)N1CCC2(CC1)OCCO2	22.0	-12.3	-20.4	0.4	4.1
Cc1ccsc1C(=O)C1CCCN(Cc2cc(C(C)C)n[nH]2)C1 (stereo not drawn)	-80.8*	-2.8	3.5	3.0	-26.3
CCN(CC)c1ccc(C=C2C(=O)N(C)C(=S)N(C)C2=O)o1	-16.9	-0.4	-9.8	50.2*	-10.9
CCN1CCN(Cc2cc(Br)cc(OC)c2O)CC1	-52.9*	-5.0	-1.5	2.4	-38.1
